The source of these data is PubChem BioAssay (NCATS).

Molecules are shown by their SMILES. Results filed as inconclusive are left out. A number with no mark means an inactive call. The source made the active and inactive calls. The call rests on the fitted dose curve; in most records, active means well fitted cell-killing curve with a large enough effect; inconclusive means small, poorly fitted or top-dose-only effect; inactive means flat fitted curve, though single readings scatter.
Potency means the concentration at half of the fitted maximal effect.

The first assay in a line: Cellular viability qHTS for adrenocortical cancer (ACC) cell line SW-13 (AID 1963989). Further: nearly all actives have a fitted effect of over 65% in size.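 On activity (max response): cells grown in serum-free medium with ITS supplement; on the % scale 0 is the no-effect control and ±100 the full control effect.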 As to conditions: SW-13 ACC cells viability, CellTiter-Glo, 48 h; activity (max response): hits give low values. Summed up: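 Luminescent ATP read-out (CellTiter-Glo, 20 min at room temperature) measured metabolically competent SW-13 cells after 48 h compound treatment. Final concentrations spanned up to 46 uM; bortezomib served as positive control.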
With `O=C(O)CCNc1cc(N2CCc3ccccc3CC2)nc(-c2cccnc2)n1`, the activity (max response) is -9.23%.
Turning to `C=CC[N+]1([C@H]2C[C@H]3[C@@H]4CC[C@H]5C[C@H](OC(C)=O)[C@@H](N6CCCCC6)C[C@]5(C)[C@H]4CC[C@]3(C)[C@H]2OC(=O)CC)CCCCC1`, the activity (max response) is -4.47%.
As for `[O-][n+]1ccccc1SSc1cccc[n+]1[O-]`, the Potency was 1.59 µM (active).
With `CC(=O)Oc1ccc(C2(c3ccc(OC(C)=O)cc3)C(=O)Nc3ccccc32)cc1`, the activity (max response) was -6.19%.
With `OC(C#CCN1CCCC1)(c1ccccc1)c1ccccc1`, the activity (max response) is -0.545%.
For `CC(=O)OCC(=O)[C@@]1(O)[C@H](C)C[C@H]2[C@@H]3CCC4=CC(=O)C=C[C@]4(C)[C@@]3(F)[C@@H](O)C[C@@]21C`, the activity (max response) is 2.72%.
Turning to `c1ccc(CCNc2nc(-c3ccccc3)cs2)cc1`, the activity (max response) was -5.01%.
On the same count and under the same terms, as for `CC(C)(C)C(O)/C=C/c1ccc2c(c1)OCO2` (stereo not given), the figure is -8.69%.
In the case of `Cc1c(CN2CCN(C(=O)[C@H](C)O)CC2)sc2c(N3CCOCC3)nc(-c3cnc(N)nc3)nc12`, the Potency was 0.631 µM (active).
Consider `Cc1ncc([N+](=O)[O-])n1CC(O)CCl` (stereo not given), for which the activity (max response) was -4.94%.
For `CCOc1ccccc1O[C@H](c1ccccc1)[C@H]1CNCCO1`, the activity (max response) was -2.45%.
Regarding `CS(=O)(=O)c1ccc(-c2cnc(NCc3ccco3)n3cnnc23)cc1`, the activity (max response) is -12%.
With `CCN(CC)CCNC(=O)c1cc(Br)c(N)cc1OC`, the activity (max response) was -8.12%.
Turning to `O=C(Nc1ccccc1)Nc1ccc(-c2ccc(C(=O)[C@@H]3CCC[C@H]3C(=O)O)cc2)cc1`, the activity (max response) was -19.9%.
Regarding `CCc1cc2c(c(OCC(F)(F)F)c(C(=O)NC3CCN(C(=O)CO)CC3)n2C)c(=O)n1CC(=O)c1ccccc1`, the activity (max response) was -16.3%.
The same measure, in the same setting: to `OCCOCCN1CCN(C2=Nc3ccccc3Sc3ccccc32)CC1` belongs -9.48%; to `Cc1[nH]cnc1CN1CCc2c(c3ccccc3n2C)C1=O`, 6.95%; to `O=C([C@@H](Cc1cccc(C(F)(F)F)c1)NS(=O)(=O)c1cc(F)c2c(c1)CCNC2)N1CCCC1`, -8.82%.
With `CC(C)n1ncnc1-c1cn2c(n1)-c1ccc(O[C@@H](C)C(N)=O)cc1OCC2`, the activity (max response) is -4.9%.
Still for that read-out and setting: to `Cc1cc(Nc2cc(N)ncn2)c(=O)n2c1C(=O)NC21CCCCC1` belongs 0.221%; to `Cc1ccc(/C(=C\CN2CCCC2)c2ccccn2)cc1`, 2.73%; to `N[C@@H](Cc1cc(I)c(O)c(I)c1)C(=O)O`, 8.5%.
As to `CCC(C(=O)OCCN(CC)CC)c1ccccc1` (stereo not given), the activity (max response) was 4.88%.
In the case of `CN(C)c1ccc(C(=C2C=CC(=[N+](C)C)C=C2)c2ccccc2)cc1`, the Potency was 0.82 µM (active).
Consider `C[C@@H]1C[C@H]2[C@@H]3CCC4=CC(=O)C=C[C@]4(C)[C@@]3(F)[C@@H](O)C[C@]2(C)[C@H]1C(=O)CO`, for which the activity (max response) was 1.09%.
Regarding `CCCCC(=O)OCC(=O)[C@H]1[C@H](C)C[C@H]2[C@@H]3C[C@H](F)C4=CC(=O)C=C[C@]4(C)[C@@]3(F)[C@@H](O)C[C@@]21C`, the activity (max response) was 5.4%.
`COc1cc(=C2C=c3ccccc3=N2)[nH]/c1=C/c1[nH]c(C)cc1C`: the Potency is 28.2 µM (active).
`Cc1ccc(NS(=O)(=O)c2ccc3c(c2)C2C=CCC2C(c2ccc(C(=O)O)cc2)N3)cc1C` (stereo not given): the activity (max response) was -1.16%.
Same read-out and setting: as for `Nc1ccc(N=Nc2ccccc2)c(N)n1`, the figure is -2.95%; as for `O=C(O)Cc1ccc(CCNS(=O)(=O)c2ccc(Cl)cc2)cc1`, -0.672%.
The same measure, in the same setting: to `CCN(CC)CCOc1ccccc1C(=O)CCc1ccccc1` belongs -19.2%; to `O=C1[C@@H]2[C@H]3CC[C@H](C3)[C@@H]2C(=O)N1CCCCN1CCN(c2ncccn2)CC1`, 6.58%.
For `C[C@@]12CCC[C@H]1[C@@H]1CC[C@H]3C[C@@H](O)CC[C@]3(C)[C@H]1CC2`, the activity (max response) is -0.85%.
As to `CC[N+](CC)(CCNC(=O)C(=O)NCC[N+](CC)(CC)Cc1ccccc1Cl)Cc1ccccc1Cl`, the activity (max response) was -1.37%.
`Nc1ccc2cc3ccc(N)cc3nc2c1`: the Potency is 6.51 µM (active).
`CC(=O)Oc1cccc2c1C(=O)c1c(OC(C)=O)cc(C(=O)O)cc1C2=O`: the activity (max response) is -7.7%.
Take `C#CCN(C)CCCOc1ccc(Cl)cc1Cl`: the activity (max response) is -17.3%.
Consider `CC(Oc1c(Cl)cccc1Cl)C1=NCCN1` (stereo not given), for which the activity (max response) was 12.6%.
Consider `CC(C)C[C@H](CC(=O)O)C(=O)N[C@@H](Cc1c[nH]c2ccccc12)C(=O)N[C@@H](C)c1ccccc1`, for which the activity (max response) is 0.614%.
Same read-out and setting: as for `Nc1ccc(S(=O)(=O)Nc2ccccc2)cc1`, the figure is 5.64%.

Another assay can be described thus: Cellular viability qHTS for adrenocortical cancer (ACC) cell line NCI-H295R (AID 1963990). Further: nearly all actives have a fitted effect of over 60% in size. As to conditions: CellTiter-Glo ATP luminescence, 48 h; series mostly up to 46.1 µM. The procedure, abridged: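 IC50 and maximal efficacy derive from four-parameter logistic modelling of titration curves, with reads scaled between DMSO-only wells (0%) and doxorubicin hydrochloride (100% inhibition). Compounds spanned up to 46 uM over 48 h.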
Regarding `O=C(O)CCNc1cc(N2CCc3ccccc3CC2)nc(-c2cccnc2)n1`, the Potency entry is “inactive”.
Same read-out and setting: to `C=CC[N+]1([C@H]2C[C@H]3[C@@H]4CC[C@H]5C[C@H](OC(C)=O)[C@@H](N6CCCCC6)C[C@]5(C)[C@H]4CC[C@]3(C)[C@H]2OC(=O)CC)CCCCC1` belongs “inactive”; to `[O-][n+]1ccccc1SSc1cccc[n+]1[O-]`, 0.0893 µM (active); to `CC(=O)Oc1ccc(C2(c3ccc(OC(C)=O)cc3)C(=O)Nc3ccccc32)cc1`, “inactive”.
Same read-out and setting: as for `OC(C#CCN1CCCC1)(c1ccccc1)c1ccccc1`, the entry is “inactive”; as for `CC(=O)OCC(=O)[C@@]1(O)[C@H](C)C[C@H]2[C@@H]3CCC4=CC(=O)C=C[C@]4(C)[C@@]3(F)[C@@H](O)C[C@@]21C`, “inactive”.
Consider `c1ccc(CCNc2nc(-c3ccccc3)cs2)cc1`, for which the Potency result is “inactive”.
`CC(C)(C)C(O)/C=C/c1ccc2c(c1)OCO2` (stereo not given): the Potency entry was “inactive”.
The same measure, in the same setting: as for `Cc1c(CN2CCN(C(=O)[C@H](C)O)CC2)sc2c(N3CCOCC3)nc(-c3cnc(N)nc3)nc12`, the figure is 0.398 µM (active); as for `Cc1ncc([N+](=O)[O-])n1CC(O)CCl` (stereo not given), “inactive”; as for `CCOc1ccccc1O[C@H](c1ccccc1)[C@H]1CNCCO1`, “inactive”.
Regarding `CS(=O)(=O)c1ccc(-c2cnc(NCc3ccco3)n3cnnc23)cc1`, the Potency result was “inactive”.
Consider `CCN(CC)CCNC(=O)c1cc(Br)c(N)cc1OC`, for which the Potency result is “inactive”.
`O=C(Nc1ccccc1)Nc1ccc(-c2ccc(C(=O)[C@@H]3CCC[C@H]3C(=O)O)cc2)cc1`: the Potency result is “inactive”.
The same measure, in the same setting: as for `CCc1cc2c(c(OCC(F)(F)F)c(C(=O)NC3CCN(C(=O)CO)CC3)n2C)c(=O)n1CC(=O)c1ccccc1`, the entry is “inactive”.
For `OCCOCCN1CCN(C2=Nc3ccccc3Sc3ccccc32)CC1`, the Potency entry was “inactive”.
`Cc1[nH]cnc1CN1CCc2c(c3ccccc3n2C)C1=O`: the Potency entry was “inactive”.
Regarding `O=C([C@@H](Cc1cccc(C(F)(F)F)c1)NS(=O)(=O)c1cc(F)c2c(c1)CCNC2)N1CCCC1`, the Potency entry was “inactive”.
The same measure, in the same setting: to `CC(C)n1ncnc1-c1cn2c(n1)-c1ccc(O[C@@H](C)C(N)=O)cc1OCC2` belongs 0.631 µM (active); to `Cc1cc(Nc2cc(N)ncn2)c(=O)n2c1C(=O)NC21CCCCC1`, “inactive”; to `Cc1ccc(/C(=C\CN2CCCC2)c2ccccn2)cc1`, “inactive”.
As for `N[C@@H](Cc1cc(I)c(O)c(I)c1)C(=O)O`, the Potency entry is “inactive”.
The same measure, in the same setting: as for `CCC(C(=O)OCCN(CC)CC)c1ccccc1` (stereo not given), the entry is “inactive”; as for `CN(C)c1ccc(C(=C2C=CC(=[N+](C)C)C=C2)c2ccccc2)cc1`, 0.92 µM (active); as for `C[C@@H]1C[C@H]2[C@@H]3CCC4=CC(=O)C=C[C@]4(C)[C@@]3(F)[C@@H](O)C[C@]2(C)[C@H]1C(=O)CO`, “inactive”.
Turning to `CCCCC(=O)OCC(=O)[C@H]1[C@H](C)C[C@H]2[C@@H]3C[C@H](F)C4=CC(=O)C=C[C@]4(C)[C@@]3(F)[C@@H](O)C[C@@]21C`, the Potency result is “inactive”.
With `COc1cc(=C2C=c3ccccc3=N2)[nH]/c1=C/c1[nH]c(C)cc1C`, the Potency was 7.94 µM (active).
In the case of `Cc1ccc(NS(=O)(=O)c2ccc3c(c2)C2C=CCC2C(c2ccc(C(=O)O)cc2)N3)cc1C` (stereo not given), the Potency entry was “inactive”.
In the case of `Nc1ccc(N=Nc2ccccc2)c(N)n1`, the Potency result is “inactive”.
Same read-out and setting: to `O=C(O)Cc1ccc(CCNS(=O)(=O)c2ccc(Cl)cc2)cc1` belongs “inactive”; to `CCN(CC)CCOc1ccccc1C(=O)CCc1ccccc1`, “inactive”.
Turning to `O=C1[C@@H]2[C@H]3CC[C@H](C3)[C@@H]2C(=O)N1CCCCN1CCN(c2ncccn2)CC1`, the Potency result is “inactive”.
Turning to `C[C@@]12CCC[C@H]1[C@@H]1CC[C@H]3C[C@@H](O)CC[C@]3(C)[C@H]1CC2`, the Potency entry was “inactive”.
For the molecule `CC[N+](CC)(CCNC(=O)C(=O)NCC[N+](CC)(CC)Cc1ccccc1Cl)Cc1ccccc1Cl`, the Potency entry was “inactive”.
For the molecule `Nc1ccc2cc3ccc(N)cc3nc2c1`, the Potency was 2.59 µM (active).
On the same count and under the same terms, to `CC(=O)Oc1cccc2c1C(=O)c1c(OC(C)=O)cc(C(=O)O)cc1C2=O` belongs “inactive”; to `C#CCN(C)CCCOc1ccc(Cl)cc1Cl`, 18.4 µM (active); to `CC(Oc1c(Cl)cccc1Cl)C1=NCCN1` (stereo not given), “inactive”.
With `CC(C)C[C@H](CC(=O)O)C(=O)N[C@@H](Cc1c[nH]c2ccccc12)C(=O)N[C@@H](C)c1ccccc1`, the Potency entry is “inactive”.
Regarding `Nc1ccc(S(=O)(=O)Nc2ccccc2)cc1`, the Potency entry was “inactive”.
